Screens as filed in PubChem BioAssay.
Pf growth 96h: P. falciparum growth inhibition at 96 hours; P. falciparum luciferase reporter growth, 96 h; Potency, µM (highest dose often 28.7 µM), for the others: at the highest dose activity change, negative = inhibition, hits mostly inhibitors; 320,000 compounds, 6.9% hits; also: potency is read from the fitted curve at half-maximal effect; % is scaled to controls: 0 for no effect and ±100 for the full control effect
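Delayed-death screen, second-generation endpoint: infected erythrocytes, 2% hematocrit, 0.05% parasitemia final; 96 hours at 37 C, 5% CO2; luciferase detection reagent; luminescence decrease equals reduced growth.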
Shiga toxin inh: inhibitors of Shiga toxin in Vero cells; inhibition, % at 38.7 µM; 290,000 compounds, 9.2% hits; Vero cells, Shiga toxin protein synthesis inhibition reporter; AID 2315; in the data active = inhibition mostly above about 28%, no sharp cut-off; inactive = mostly below about 43%; also: 0% is about no effect
CHX counter: counter-screen for Shiga toxin inhibitors: cycloheximide protein synthesis inhibition; cell reporter, cycloheximide protein synthesis inhibition counterscreen; max response, %; 300,000 compounds, 12% hits; AID 2314; in the data active = max response mostly above about 13%, no sharp cut-off; inactive = mostly below about 14%; also: read at 38.3 µM for the half of the compounds with a filed dose; 0% is about no effect
Pf growth 48h: inhibits P. falciparum growth in the first generation, 48 h. P. falciparum luciferase growth in erythrocytes, 48 h. Potency, µM (highest dose often 28.7 µM), without a hit: at the highest dose activity change, negative = inhibition, most hits filed as inhibitors. 310,000 compounds, 5.9% hits; also: potency is read from the fitted curve at half-maximal effect; % is scaled to controls: 0 for no effect and ±100 for the full control effect
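First compound was added to culture medium, then infected red cells at 0.1% parasitemia and 2% hematocrit (final). After incubation at 37 C under 5% CO2, luciferase detection reagent was dispensed and light output recorded.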
Starred values were filed as active, the others as inactive; [ ] = another dose, or the depositor's remark. Shown are actives, neighbours in structure and some others; about 21% of the full set was active somewhere. Unless noted, calls follow the shape of the dose curve; as a rule, active = well fitted inhibition curve with a large enough effect; inconclusive = small, poorly fitted or top-dose-only effect, or another doubt; inactive = no such curve, though single readings can be large or run the other way.

`Cc1ccccc1CNC(=O)C(=O)NCCC1CCCCN1S(=O)(=O)c1ccccc1` (stereo not drawn) gave Pf growth 96h inconclusive and Pf growth 48h 13µM*.
Screening CCN(CC(=O)NCc1cccs1)C(=O)c1ccc(NS(=O)(=O)c2cccc([N+](=O)[O-])c2)cc1 returned Pf growth 96h 7% and Pf growth 48h -1%.
For Cc1nc2sc(C(=O)Nc3ccccc3)c(N)c2c(C)c1[N+](=O)[O-] the results were Pf growth 96h inconclusive, Shiga toxin inh 91*, CHX counter 50* and Pf growth 48h 192%.
Screening COc1cccc(-c2nnc(NC(=O)c3ccccc3Br)o2)c1 returned Pf growth 96h 126%, Shiga toxin inh 66*, CHX counter 35* and Pf growth 48h 78%.
`Cc1ccc(Nc2nc(/N=C/NO)n[nH]2)cc1C` gave Pf growth 96h inactive, Shiga toxin inh 65*, CHX counter 27* and Pf growth 48h 198%.
O=C(NCc1ccc2c(c1)OCO2)c1nc(S(=O)(=O)Cc2ccccc2F)ncc1Cl was read as Pf growth 96h 70%, Shiga toxin inh 26, CHX counter 26* and Pf growth 48h 29%.
For Nc1nnc(Cc2cccc(Br)c2)s1 the results were Pf growth 96h 1%, Shiga toxin inh 11, CHX counter -1 and Pf growth 48h 10%.
`COc1cccc(NC(=O)Nc2ccc(CC(=O)O)cc2)c1` gave Pf growth 96h 2.3µM*, Shiga toxin inh 24, CHX counter -1 and Pf growth 48h 21%.
For COC(CNC(=O)c1ccc(CS(=O)(=O)c2ccc(Br)cc2)o1)OC the results were Pf growth 96h 5%, Shiga toxin inh 6, CHX counter -6 and Pf growth 48h -26%[0.00184 µM].
Screening Cc1ccc(CN=c2c([N+](=O)[O-])nn(-c3cccc(Cl)c3)n2O)cc1 returned Pf growth 96h inconclusive, Shiga toxin inh 7, CHX counter 8 and Pf growth 48h inconclusive.
For CCNC(=O)OCC(CC)NC(=O)OCC(C)C (stereo not drawn) the results were Shiga toxin inh -7, CHX counter -8 and Pf growth 48h 1%.
Screening COC(=O)c1sc(NC(=S)NC(=O)c2cccc(Br)c2)nc1C returned Pf growth 96h 32%, Shiga toxin inh 70*, CHX counter 34* and Pf growth 48h 76%.
Screening CC(C)n1nnnc1SCC(=O)N1N=C(c2cccs2)CC1c1cccs1 (stereo not drawn) returned Pf growth 96h 44% and Pf growth 48h 50%.
Screening N=C1C(c2nc3ccccc3s2)=C(O)CN1Cc1ccccc1 returned Pf growth 96h 10%, Shiga toxin inh active, CHX counter 30* and Pf growth 48h 55%.
`COc1ccc(-c2cc(C(F)(F)F)nc(N3CCN(C)CC3)n2)cc1` gave Pf growth 96h 36%, Shiga toxin inh -21, CHX counter -4 and Pf growth 48h 13µM*.
OC1(c2ccc(Cl)c(C(F)(F)F)c2)CCN(CCCC(c2ccc(F)cc2)c2ccc(F)cc2)CC1 was read as Shiga toxin inh -15 and CHX counter -16.
Cc1cc(OC(=O)c2cc([N+](=O)[O-])ccc2Cl)c([N+](=O)[O-])c(=O)[nH]1 was read as Pf growth 96h 39%, Shiga toxin inh -10, CHX counter -1 and Pf growth 48h 9%.
C/C(=N\NC(=O)c1cc(Br)ccc1O)c1cccc(NC(=O)c2ccccc2F)c1 was read as Pf growth 96h 5%, Shiga toxin inh 43*, CHX counter 19 and Pf growth 48h 3%.
Screening CC(c1ccco1)N(C(=O)c1ccc(Cl)s1)c1ccccn1 (stereo not drawn) returned Pf growth 96h inconclusive, Shiga toxin inh 43*, CHX counter 19* and Pf growth 48h 14%.
`O=C(NCCNc1ccc([N+](=O)[O-])cc1C(F)(F)F)c1ccccc1` gave Pf growth 96h 13µM*, Shiga toxin inh -14, CHX counter 5 and Pf growth 48h inconclusive.
For CNC(=S)Nc1ccc(C)cc1 the results were Pf growth 96h -18%, Shiga toxin inh -8, CHX counter -3 and Pf growth 48h 4%.
COC(=O)[C@H]1C[C@H](C(=O)O)[C@@H](C)C1(C)C was read as Pf growth 96h 63% and Pf growth 48h -22%.
For Cc1cc(C)n2nnnc2n1 the results were Pf growth 96h 30%, Shiga toxin inh 24, CHX counter 1 and Pf growth 48h -4%.
O=C(CCSc1nc(-c2ccco2)cc(C(F)(F)F)n1)N1CCCc2ccccc21 was read as Shiga toxin inh 21, CHX counter 5 and Pf growth 48h 15µM*.
Screening CCCS(=O)(=O)N1CCC(C(=O)Oc2ccc(OC)cc2)CC1 returned Pf growth 96h inconclusive, Shiga toxin inh -3, CHX counter 1 and Pf growth 48h inconclusive.
For CCOc1ccccc1CNC(c1ccccc1)c1ccccc1 the results were Pf growth 96h inconclusive, CHX counter 0 and Pf growth 48h 73%.
For Clc1ccc(-c2nnc(-c3ccc(Br)o3)o2)c(Cl)c1 the results were Pf growth 96h 40%, Shiga toxin inh 30 and CHX counter 15*.
Cc1ccc(/C=C2/NC(=O)N(Cc3ccccc3)C2=O)s1 was read as Pf growth 96h inconclusive, Shiga toxin inh 37, CHX counter 55* and Pf growth 48h 10µM*.
COC(=O)c1c(C)[nH]c(C(=O)/C=C/c2ccccc2)c1C was read as Pf growth 96h inactive, Shiga toxin inh 89*, CHX counter 43* and Pf growth 48h 149%.
Screening COc1cc(OC)cc(C(=O)Nc2ccc(N(C)C)c3ccccc23)c1 returned Pf growth 96h inconclusive, Shiga toxin inh -15, CHX counter 1 and Pf growth 48h -12%.
`COc1cccc(N2CCN(c3ccc4nnc(CCC(=O)Nc5cccc(C(C)=O)c5)n4n3)CC2)c1` gave Pf growth 96h -11%, Shiga toxin inh -2, CHX counter 2 and Pf growth 48h 16%.
Cc1ccc(-n2ncc3c(NNC(=O)c4ccco4)ncnc32)cc1C was read as Pf growth 96h inconclusive, Shiga toxin inh 56*, CHX counter 25* and Pf growth 48h inconclusive.
CC(=O)c1cccc(OCc2cc(C(=O)N(C)Cc3ccc(C)o3)no2)c1 was read as Pf growth 96h 3%, Shiga toxin inh 79*, CHX counter 22* and Pf growth 48h 5%.
Screening Cc1cc(C)cc(C(=O)Nc2cc3c4c(c2)CC(=O)N4CCC3)c1 returned Pf growth 96h 53% and Pf growth 48h -17%.
